The list is not random: actives were taken first. Their share in the collection is about 0.74%.
p97 inhibitor: human p97 ATPase inhibition | P55072 | AID 1481 | recombinant p97 ATPase, Kinase-Glo ATP luminescence, 3 h | inhibition, % at 8 µM | 220,000 tested, 0.42% active; in the data active = inhibition above about 15%;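 note: 0% = DMSO vehicle and 100% = wells lacking enzyme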
Target sequence (P55072 whole entry, looked up): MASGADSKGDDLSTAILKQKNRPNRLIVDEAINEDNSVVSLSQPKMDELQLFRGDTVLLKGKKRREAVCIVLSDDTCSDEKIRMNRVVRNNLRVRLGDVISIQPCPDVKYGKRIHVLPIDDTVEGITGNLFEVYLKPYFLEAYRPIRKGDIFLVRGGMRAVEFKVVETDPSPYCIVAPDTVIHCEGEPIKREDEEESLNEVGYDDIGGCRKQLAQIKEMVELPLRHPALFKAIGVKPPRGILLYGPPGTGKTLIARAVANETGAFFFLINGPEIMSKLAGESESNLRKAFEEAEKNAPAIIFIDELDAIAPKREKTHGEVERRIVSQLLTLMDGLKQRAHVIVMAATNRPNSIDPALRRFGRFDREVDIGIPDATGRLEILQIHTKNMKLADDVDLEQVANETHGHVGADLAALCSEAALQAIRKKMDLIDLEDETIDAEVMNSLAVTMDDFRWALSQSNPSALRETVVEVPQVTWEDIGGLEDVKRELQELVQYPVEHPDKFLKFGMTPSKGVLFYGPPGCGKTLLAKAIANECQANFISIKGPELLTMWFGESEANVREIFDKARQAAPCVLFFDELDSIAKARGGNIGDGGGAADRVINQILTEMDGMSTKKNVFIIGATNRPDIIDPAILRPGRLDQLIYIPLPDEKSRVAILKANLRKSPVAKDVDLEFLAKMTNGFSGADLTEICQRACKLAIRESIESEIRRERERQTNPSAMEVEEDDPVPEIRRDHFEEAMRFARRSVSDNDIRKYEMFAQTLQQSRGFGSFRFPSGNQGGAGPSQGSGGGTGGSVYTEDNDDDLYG
LYPLA2 counter: LYPLA2 (human) inhibition in PME1 counter-screen | O95372 | recombinant LYPLA2, FP-Rh probe fluorescence polarization | inhibition, % at 5.9 µM | 320,000 tested, 0.38% active | AID 2177;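 active = inhibition above the screen-wide mean plus 3 SD, limit set per campaign, cut at about 26% in these data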;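 note: 0% = LYPLA2 with DMSO and 100% = wells lacking LYPLA2 enzyme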
Redox H2O2 prof: compounds producing H2O2 with reducing agent – biochemical, NIH compound library profiling, artefact control for MLSCN library redox annotation, primary screen | 200,000 tested, 0.03% active | activation, % at 10 µM | DTT-dependent redox cycling H2O2, phenol red/HRP absorbance; 100% = 100 µM peroxide control, 0% = buffer;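 active = activation of at least 50% relative to the plate's high and low controls in the primary single-dose screen; inactive = activation below 50%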;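 note: compound incubated with DTT at 0.8 mM final as the reducing agent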
LYPLA1 inh: LYPLA1 (human) inhibition in PME1 counter-screen. O75608. recombinant LYPLA1, FP-Rh probe fluorescence polarization. inhibition, % at 5.9 µM. 320,000 tested, 0.16% active;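 active = inhibition above the mean of all tested compounds plus 3 SD, set per campaign, cut at about 14% in these data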;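 note: inhibitors block serine hydrolase probe labeling of LYPLA1 so polarization falls; 0% = enzyme with DMSO and 100% = wells lacking LYPLA1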
LYPLA1 conf: counter-screen for PME1 inhibitors: confirmation of human LYPLA1 inhibitors. inhibition, % at 5.9 µM. shares compounds with LYPLA1 inh. recombinant LYPLA1, FP-Rh probe fluorescence polarization. 480 tested, 69% active;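 active = mean inhibition across replicates above the hit cutoff set in the primary screen, cut at about 15% in these data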;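 note: loss of FP-Rh probe labeling of LYPLA1 seen as lower polarization; 0% = LYPLA1 with DMSO and 100% = wells lacking LYPLA1 enzyme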
LYPLA2 confirm: counter-screen for PME1 inhibitors: confirmation of human LYPLA2 inhibitors | shares compounds with LYPLA2 counter | recombinant LYPLA2, FP-Rh probe fluorescence polarization | inhibition, % at 5.9 µM | 1,100 tested, 72% active | AID 2232;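 active = mean inhibition across replicates above the hit cutoff set in the primary screen, cut at about 26% in these data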;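 note: blocked labeling of the enzyme by serine hydrolase FP-Rh probe lowers polarization; 0% = enzyme with DMSO and 100% = wells lacking LYPLA2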
Active calls of the source: *; nt = not tested or not shown.

SMILES	p97 inhibitor	LYPLA2 counter	Redox H2O2 prof	LYPLA1 inh	LYPLA1 conf	LYPLA2 confirm
Cc1cc(-c2ccccc2C(=O)O)on1	3	3	-1	1	nt	nt
COC(=O)COC(=O)c1ccc(O)cc1	0	3	1	15*	2	nt
Cc1ccc(C(=O)N2CCN(S(=O)(=O)N3CCCCCC3)CC2)cc1	nt	3	nt	1	nt	nt
O=C(O)c1cccc2c1-c1ccccc1/C2=N\Nc1ccccc1	nt	3	nt	2	nt	nt
CCCCC(CC)Cn1c(N)c(C#N)c2nc3ccccc3nc21 (centres undefined)	1	-1	3	1	nt	nt
Cc1cc(C(=O)NNC(=O)c2ccccc2F)c2ccccc2n1	nt	3	nt	-4	nt	nt
Cc1ccc(CN2CCN(/N=C\c3cccc([N+](=O)[O-])c3)CC2)cc1	0	28*	0	17*	19*	35*
COc1ccc(N2CCN(C(=O)C3CCC(Cn4c(=S)[nH]c5ccccc5c4=O)CC3)CC2)cc1 (centres undefined)	1	83*	-3	40*	43*	84*
COC(=O)c1sc2nc(C)cc(C)c2c1N	2	-2	-1	-3	nt	nt
O=C(NCCN1CCN(c2ccccc2)CC1)c1cccc(Cl)c1	nt	2	nt	-1	nt	nt
Cc1ccc(/C=N/N2CCN(Cc3ccc(C)cc3)CC2)cc1	-5	10	nt	4	nt	nt
N=C1CCC(=N)c2c1c(O)c1ccccc1c2O	13	42*	nt	31*	10	25
N#CCCN(CCC#N)C(=O)C1c2ccccc2Oc2ccccc21	nt	76*	nt	76*	3	3
CN1c2cccc3cccc(c23)N(C)C1(C)C	4	2	2	1	nt	nt
CC(=O)c1ccc(OCc2cc(C(=O)N(C)CCOc3ccc(C)cc3)no2)cc1	nt	26*	nt	20*	23*	9
COC(=O)c1c(Cl)c2n3ccccc3c(C)c(-c3ccccc3)c-2c1C(=O)OC	-2	20	-1	16*	4	nt
CCNc1cc(O)ccc1C	nt	40*	nt	31*	15*	8
COc1[nH]c(/N=C/c2ccccc2)c(C#N)c1C#N	7	21	4	17*	17*	nt
O=C(/C=C/c1ccc(Br)cc1)N1CCN(c2cccc(C(F)(F)F)c2)CC1	4	78*	1	46*	49*	63*
COc1ccc(OCC(=O)c2c[nH]c3ccccc23)cc1	3	-2	0	0	nt	nt
COc1cccc(NC(=O)CCC2CCN(C(=O)c3ccc(C(C)=O)s3)CC2)c1	nt	27*	nt	1	nt	32*
NS(=O)(=O)c1ccc(CNC(=O)c2cccnc2Cl)cc1	nt	7	nt	3	nt	nt
O=c1[nH]c(CN2CCN(C/C=C/c3ccccc3)CC2)nc2ccccc12	-2	1	1	3	nt	nt
CSC(=NC#N)N1CCN(c2ccc(Cl)cc2)CC1	0	6	21	17*	19*	nt
COC(=O)c1ccc2c(c1)SC1=C(CCCC1=O)N2	0	27*	1	28*	19*	15
SMILES	p97 inhibitor	LYPLA2 counter	Redox H2O2 prof	LYPLA1 inh	LYPLA1 conf	LYPLA2 confirm
CC(C)CCNC(=O)NC(=O)COC(=O)/C=C/c1cccc([N+](=O)[O-])c1	3	30*	0	25*	31*	32*
O=C1NC(=S)S/C1=C\c1coc2ccc(O)cc2c1=O	11	-4	nt	-6	nt	nt
CC(=O)Nc1cccc(-n2nnc(SCC(=O)Nc3ccccc3)n2)c1	-2	5	nt	1	nt	nt
CN1CCN(c2ccc(NC(=O)c3ccc(C#N)cc3F)cc2Cl)CC1	2	4	-1	-4	nt	nt
C=CCOc1cccc(C2/C(=C(\O)c3ccc4c(c3)OCCO4)C(=O)C(=O)N2CCN2CCOCC2)c1 (centres undefined)	nt	2	nt	-2	nt	nt
COc1ccc2nc(NC(=O)c3sc4nc(C)cc(C)c4c3N)sc2c1	6	5	nt	15*	18*	nt
O=C(N1CCOCC1)n1nnc2ccccc21	0	47*	0	91*	94*	51*
Oc1ccc(N=Nc2ccccc2)o1	nt	-8	nt	-7	nt	nt
COc1ccc(CCNC(=O)C(CCC(N)=O)NS(=O)(=O)c2ccc(Cl)cc2)cc1OC (centres undefined)	nt	-9	nt	-3	nt	nt
COc1cc(Br)c(C(=O)c2nccc3cc(OC)c(OC)cc23)cc1OC	nt	57*	nt	44*	16*	85*
O=C(O)c1ccccc1C1=Nc2ccc(O)cc2Oc2cc(O)ccc21	1	27*	0	19*	16*	0
Cc1cc(N)ccc1-n1c(C)ccc1C	3	85*	0	56*	4	4
Cc1cc(N)ccc1N1CCCC1	17*	29*	2	22*	1	4
COc1ccc(NC(=O)N2CCN(c3ccc([N+](=O)[O-])cc3)CC2)cc1	3	6	0	1	nt	nt
COc1ccc(Cl)cc1NC(=O)CN1CCC(n2nnc3ccccc32)CC1	-2	-3	1	15*	19*	nt
CO/N=C/c1ccc(N2CCCC2)c([N+](=O)[O-])c1	2	2	-1	0	nt	nt
O=S(=O)(c1cccs1)N1CN(Cc2ccco2)c2nc3ccccc3nc21	5	38*	nt	30*	2	8
CCOC(=O)N1CCC(N2Cc3cccc(C(=O)Nc4ccccc4OC)c3C2=O)CC1	nt	3	nt	7	nt	nt
O=C1C2C3CCC(O3)C2C(=O)N1c1cccc(O)c1 (centres undefined)	nt	8	nt	5	nt	nt
COc1ccc(CN(Cc2cccnc2)C(=S)NCCc2ccccc2)cc1OC	2	-6	1	0	nt	nt
Cn1c(SCC(=O)Nc2ccc3cn[nH]c3c2)nnc1-c1cnccn1	3	4	-2	-1	nt	nt
CCCCCCCCOc1ccc(C2OC34CCCCC3C(C#N)(C#N)C2(C#N)C(=N)O4)cc1 (centres undefined)	2	26*	3	17*	14*	8
CSc1ccccc1OCc1cc(C(=O)N2CCC(Oc3cccnc3)CC2)no1	nt	35*	nt	36*	47*	39*
CC1CCCN(C(=O)c2ccc3c(c2)OCCO3)C1 (centres undefined)	nt	1	nt	-1	nt	nt
CN(Cc1ccno1)C(=O)CC1C(=O)NCCN1CC(c1ccccc1)c1ccccc1 (centres undefined)	3	2	1	-2	nt	nt

Screening results (PubChem)
